The source of these data is PubChem BioAssay (Tox21).

Results filed as inconclusive are left out. Activity calls are given as the source filed them. Calls follow the shape of the dose curve; as a rule, active = well fitted curve in the direction sought with a large enough effect in the repeat runs; inconclusive = weak or mixed curves; inactive = no such curve, though single readings can be large; an effect the other way counts as inactive or inconclusive.

A short description of one assay: qHTS assay to identify small molecule antagonists of the estrogen related receptor (ERR) signaling pathway - cell viability counter screen (AID 1224818).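 Also: viability measured after 17.5 h of compound exposure.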 The following applies: ERR reporter cell line viability counter screen; series mostly up to 46.1 µM. The method, boiled down: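 ERR cells, 2,000 per well, compound added after 6 h and incubated 17.5 h at 37 C. Viability read by CellTiter-Fluor fluorescence after a further 30 min at 37 C.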
(qHTS replaces the single test concentration by a dilution series.)
As for `N[C@@H](COP(=O)(O)O)C(=O)O`, the molecule was classed as inactive. Still for that read-out and setting: under `Nc1nnc(-c2cccc(Cl)c2Cl)c(N)n1` stands “inactive”. Regarding `CN1CCN(CC(=O)N2c3ccccc3C(=O)Nc3cccnc32)CC1`, the outcome was inactive. Still for that read-out and setting: under `CCN(CC)CC(=O)Nc1c(C)cccc1C` stands “inactive”. Still for that read-out and setting: as for `NC(CO)C(=O)NNCc1ccc(O)c(O)c1O` (stereo not drawn), the entry is “inactive”; as for `CCOC(=O)c1ncn2c1CN(C)C(=O)c1cc(F)ccc1-2`, “inactive”; as for `Cc1cc(C(C)(C)C)c(O)c(C)c1CC1=NCCN1`, “inactive”.

Another assay can be described thus: qHTS assay to identify small molecule agonists of the estrogen related receptor (ERR) signaling pathway (AID 1224820). The settings on record: ERR reporter cell line, luciferase agonist mode; series mostly up to 46.1 µM. Put shortly: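 Cells: ERR line from NTP, 2,000/well. Pre-incubation 6 h, 37 C/5% CO2. Compound (DMSO) pin transfer, 18 h 37 C. One-Glo, 30 min RT, luminescence.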
With `CN1CCN(CC(=O)N2c3ccccc3C(=O)Nc3cccnc32)CC1`, the molecule was called inactive. In the case of `CCN(CC)CC(=O)Nc1c(C)cccc1C`, the result was inactive. `NC(CO)C(=O)NNCc1ccc(O)c(O)c1O` (stereo not drawn): the molecule was called inactive.

Another assay can be described thus: qHTS assay to identify small molecule agonists of the estrogen related receptor signaling pathway with the pleiotropic PPARgamma coactivator (PGC) (AID 1224823). The settings on record: ERR/PGC reporter cell line, luciferase agonist mode; series mostly up to 46.1 µM. The method, boiled down:
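Steps: plate PGC/ERR cells at 2,000 cells/well; incubate 6 h, 37 C/5% CO2; pin-transfer compounds (DMSO); incubate 18 h, 37 C; add One-Glo; 30 min RT; read luminescence.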
Consider `CN1CCN(CC(=O)N2c3ccccc3C(=O)Nc3cccnc32)CC1`, for which the molecule was classed as inactive.

Regarding `CCN(CC)CC(=O)Nc1c(C)cccc1C`, the call was inactive.

For `NC(CO)C(=O)NNCc1ccc(O)c(O)c1O` (stereo not drawn), the outcome was inactive.
